Assay [1] can be described thus: A CellTox Green Cytotoxicity Assay to monitor cytotoxicity in HEK293 cells - 32 hour (AID 1224881). Note: nearly all actives have a fitted effect of over 40% in size. Note: potency is the fitted concentration of half-maximal effect. In a few lines: (§1)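 Nonlytic real-time cytotoxicity: HEK293 + CellTox Green reagent plated, 5 h preincubation, pintool compound addition (23 nL in DMSO), 37 C for 40 h, fluorescence measured at successive time points.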
The nature of assay [2]: A CellTox Green Cytotoxicity Assay to monitor cytotoxicity in HepG2 cells - 0 hour (AID 1224882). Note: nearly all actives have a fitted effect of over 35% in size. In a few lines: (§2)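 Read-out is fluorescence of a cyanine dye excluded from live cells that stains DNA of dead HepG2 cells, with signal proportional to cytotoxicity. Plates were read at 0, 8, 16, 24, 32 and 40 h after compound addition.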
Assay [3] in a line: A CellTox Green Cytotoxicity Assay to monitor cytotoxicity in HEK293 cells - 8 hour (AID 1224884). Note: nearly all actives have a fitted effect of over 35% in size. Note: potency is the fitted concentration of half-maximal effect. The gist of the method: as §1
The nature of assay [4]: qHTS RealTime-Glo MT Cell Viability Assay in HepG2 cells - 16 hour (AID 1224885). Note: nearly all actives have a fitted effect of over 50% in size. Note: potency is the fitted concentration of half-maximal effect. In a few lines: (§3)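 HepG2 cells (600/well) were dispensed with RealTime-Glo reagents, incubated 5 h at 37 °C, then treated with compounds in DMSO for up to 40 h. Nonlytic NanoLuc luminescence reflecting viable cells was read at each stated time point.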
(qHTS replaces the single test concentration by a dilution series.)

The nature of assay [5]: qHTS RealTime-Glo MT Cell Viability Assay in HEK293 cells - 24 hour (AID 1224886). Note: nearly all actives have a fitted effect of over 50% in size. Note: potency is the fitted concentration of half-maximal effect. The gist of the method:
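HEK293 cells seeded with NanoLuc/prosubstrate reagent, rested 5 h at 37 C, then dosed and kept at 37 C up to 40 h. Nonlytic real-time luminescence from viable cells read at 0, 8, 16, 24, 32 and 40 h.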

Assay [6] in a line: qHTS RealTime-Glo MT Cell Viability Assay in HEK293 cells - 8 hour (AID 1224887). Note: nearly all actives have a fitted effect of over 50% in size. Note: potency is the fitted concentration of half-maximal effect. In a few lines:
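Cells were seeded together with NanoLuc luciferase and a prosubstrate that viable cells reduce to a luciferase substrate. After a 5 h incubation at 37 C/5% CO2, compounds were added and luminescence was measured repeatedly during 40 h of treatment.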

The nature of assay [7]: A CellTox Green Cytotoxicity Assay to monitor cytotoxicity in HEK293 cells - 16 hour (AID 1224888). Note: nearly all actives have a fitted effect of over 35% in size. Note: potency is the fitted concentration of half-maximal effect. The gist of the method:
as §1

Assay [8] can be described thus: qHTS RealTime-Glo MT Cell Viability Assay in HepG2 cells - 0 hour (AID 1224889). Note: nearly all actives have a fitted effect of over 50% in size. In a few lines: as §3
Assay [9] in a line: A CellTox Green Cytotoxicity Assay to monitor cytotoxicity in HepG2 cells - 8 hour (AID 1224890). Note: nearly all actives have a fitted effect of over 45% in size. Note: potency is the fitted concentration of half-maximal effect. The gist of the method: as §2
Assay [10] can be described thus: A CellTox Green Cytotoxicity Assay to monitor cytotoxicity in HepG2 cells - 32 hour (AID 1224883). Note: nearly all actives have a fitted effect of over 50% in size. Note: potency is the fitted concentration of half-maximal effect. In a few lines:
as §2

The values below come from PubChem BioAssay (Tox21).

Several values for one entry are separate records, joined by “and”; a condition that tells them apart may be missing. Equal values may be shown once. Records with an inconclusive call do not appear. Activity calls are given as the source filed them. Calls come from the whole dose curve; as a rule, active = well fitted curve in the direction sought with a large enough effect in the repeat runs; inconclusive = weak or mixed curves; inactive = no such curve, though single readings can be large; an effect the other way counts as inactive or inconclusive.

For the compound `[F][Sn]([c]1ccccc1)([c]1ccccc1)[c]1ccccc1`, the Potency in assay [1] was 1.74 µM (active); in assay [3], 5.49 µM (active); in assay [4], 0.871 µM (active); in [5], 0.49 µM (active); in assay [6] it was 1.74 µM (active); in assay [7], 6.16 µM (active). Besides, the Potency in assay [9] was 2.45 µM (active). The Potency result in assay [2] and in assay [8] was “inactive” in each case.

For the compound `CC(=O)[O-].CC(=O)[O-].[Co+2]`, the Potency result in assay [1], in assay [2], in [3], in assay [4], in assay [5] and in assay [6] was “inactive” throughout. Also, the Potency result in assay [7], in assay [8] and in assay [9] was “inactive” each time.

For the compound `BrCCCBr`, the Potency result in [1], in [2], in assay [3], in assay [4], in assay [5] and in assay [6] was “inactive” each time. In addition, the Potency entry in assay [7], in assay [8] and in assay [9] was “inactive” in each case.

For `CCC(C)Nc1c([N+](=O)[O-])cc(C(C)(C)C)cc1[N+](=O)[O-]` (stereo not drawn), the Potency entry in assay [1], in [2], in assay [3], in [4], in [5] and in assay [7] was “inactive” in each case. In addition, the Potency entry in [8] and in assay [9] was “inactive” throughout.

Regarding `c1ccc2nc(N3CCNCC3)ccc2c1`, the Potency result in assay [1], in assay [2], in assay [3], in assay [4], in assay [5] and in [6] was “inactive” in each case. Besides, the Potency entry in assay [7], in assay [8] and in assay [9] was “inactive” throughout.

Take `Clc1cc(Cl)c(-c2cc(Cl)c(Cl)cc2Cl)cc1Cl`: the Potency entry in assay [1], in [2], in assay [3], in assay [4], in [5] and in assay [6] was “inactive” each time. Also, the Potency entry in [7], in [8] and in assay [9] was “inactive” throughout.

For `C[N+]1(C)[C@@H]2CC[C@H]1CC(OC(=O)C(CO)c1ccccc1)C2` (stereo partly drawn), the Potency result in assay [1], in assay [2], in assay [3], in assay [4], in assay [5] and in assay [6] was “inactive” in each case. Moreover, the Potency result in assay [7], in assay [8] and in [9] was “inactive” each time.

For `COC(=O)/C=C(\C)OP(=O)(OC)OC`, the Potency result in assay [1], in [2], in assay [3], in [4], in [5] and in assay [6] was “inactive” throughout. Further, the Potency result in [7], in [8] and in assay [9] was “inactive” each time.

Consider `CN`, for which the Potency entry in [1], in [2], in assay [3], in assay [4], in assay [5] and in assay [6] was “inactive” in each case. The Potency result in assay [7], in [8] and in assay [9] was “inactive” throughout.

On to `COc1c2c(cc3c1OCO3)CCN(C)C2`, for which the Potency result in assay [1], in assay [2], in assay [3], in assay [4], in assay [5] and in assay [6] was “inactive” throughout. Moreover, the Potency result in assay [7], in assay [8] and in assay [9] was “inactive” throughout.

In the case of `O=[N+]([O-])c1ccccc1-c1ccccc1`, the Potency entry in [1], in [2], in [3], in assay [4], in assay [5] and in assay [6] was “inactive” throughout. Besides, the Potency entry in [7], in assay [8] and in [9] was “inactive” throughout.

Take `CCOP(=S)(NC(C)C)Oc1ccccc1C(=O)OC(C)C` (stereo not drawn): the Potency entry in assay [1], in [2], in [10], in assay [7], in assay [8] and in assay [9] was “inactive” each time.

As to `O=S1OCC2C(CO1)C1(Cl)C(Cl)=C(Cl)C2(Cl)C1(Cl)Cl` (stereo not drawn), the Potency in assay [1] was 49 µM (active) and 54.9 µM (active); in assay [10], 54.9 µM (active); in assay [4], 48.9 µM (active); in assay [5], 21.9 µM (active) and 38.9 µM (active); in assay [6], 43.6 µM (active); in assay [9], 54.9 µM (active). Further, the Potency entry in assay [2] and in assay [8] was “inactive” throughout.

As for `CCC(OC(C)=O)C(CC(C)NC)(c1ccccc1)c1ccccc1` (stereo not drawn), the Potency in assay [1] was 62.2 µM (active); in [10], 55.4 µM (active); in assay [5] it was 55.4 µM (active); in [7], 62.2 µM (active). Moreover, the Potency entry in assay [2] is “inactive”.

For the compound `c1ccc(N=NNc2ccccc2)cc1`, the Potency is 50.7 µM (active) and 43.6 µM (active) in assay [1]; 50.7 µM (active) in assay [6]. The Potency entry in assay [2], in assay [3], in assay [5], in [7], in assay [8] and in assay [9] was “inactive” each time.

For `C[C@]12CC[C@H]3[C@@H](CCC4=CC(=O)CC[C@@H]43)[C@@H]1CC[C@@H]2OC(=O)CCc1ccco1`, the Potency result in assay [2], in assay [10], in [3], in assay [4], in [5] and in assay [6] was “inactive” in each case. For the same compound, the Potency result in assay [7], in [8] and in [9] was “inactive” in each case.

For `Cc1ccccc1OP(=O)(Oc1ccccc1C)Oc1ccccc1C`, the Potency result in assay [1], in [2], in assay [3], in [4], in [7] and in assay [8] was “inactive” in each case. Also, the Potency entry in assay [9] was “inactive”.

For the compound `CSC1=N[C@@](C)(c2ccccc2)C(=O)N1Nc1ccccc1`, the Potency result in [2], in [10], in [3], in [4], in [5] and in [6] was “inactive” each time. Besides, the Potency result in assay [7], in assay [8] and in [9] was “inactive” each time.

On to `ClSC(Cl)(Cl)Cl`, for which the Potency result in [2], in assay [10], in assay [3], in [4], in [5] and in assay [6] was “inactive” each time. For the same compound, the Potency entry in assay [7], in assay [8] and in assay [9] was “inactive” throughout.

For `C#CCO`, the Potency entry in assay [2], in assay [10], in assay [3], in assay [4], in assay [5] and in assay [6] was “inactive” throughout. The Potency entry in [7], in assay [8] and in [9] was “inactive” in each case.

Take `Cc1cc(C2CC2)nc(Nc2ccccc2)n1`: the Potency result in assay [1], in [2], in [3], in assay [7] and in [8] was “inactive” each time. In addition, the Potency in [5] was 24.5 µM (active); in assay [6], 21.9 µM (active).

For the compound `BrCC(Br)(Br)Br`, the Potency result in [2], in [10], in assay [3], in assay [4], in assay [7] and in assay [8] was “inactive” throughout. Also, the Potency entry in assay [9] is “inactive”. Moreover, the Potency is 45.3 µM (active) in [5] and 16.1 µM (active) in [6].

With `CCN(CC)CCc1c[nH]c2ccccc12`, the Potency result in [2], in assay [10], in [3], in assay [4], in assay [5] and in [6] was “inactive” in each case. The Potency result in assay [7], in [8] and in assay [9] was “inactive” in each case.
